# Substitutions are numbered along the chain they refer to.
# Experiments:
# Experiment in all cases: PBM; 200 nM protein, PBS
# Conditions in all cases: dsDNA, one strand shown
# NKX2-4 [1] = target: T1, NKX2-4 (Homo sapiens, UniProt Q9H2Z4 175-261, P217L)
# T1 sequence: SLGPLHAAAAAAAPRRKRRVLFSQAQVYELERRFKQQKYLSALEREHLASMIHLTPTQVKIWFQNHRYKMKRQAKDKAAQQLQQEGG
# NKX2-4 [2] = target: T2, NKX2-4 (Homo sapiens, UniProt Q9H2Z4 175-261, T231S)
# T2 sequence: T1 sequence with L43P, T57S
# NKX2-4 [3] = target: T3, NKX2-4 (Homo sapiens, UniProt Q9H2Z4 175-261)
# T3 sequence: T1 sequence with L43P
# NKX2-4 [4] = target: T4, NKX2-4 (Homo sapiens, UniProt Q9H2Z4 175-261, R246Q)
# T4 sequence: T1 sequence with L43P, R72Q
# HOXC10 [5] = target: HOXC10 (Homo sapiens, UniProt Q9NYD6 254-340)
# HOXC10 [6] = target: HOXC10 (Homo sapiens, UniProt Q9NYD6 254-340, K271E)
# PAX4 [7] = target: T5, PAX4 (Homo sapiens, UniProt O43316 9-242, R200K)
# T5 sequence: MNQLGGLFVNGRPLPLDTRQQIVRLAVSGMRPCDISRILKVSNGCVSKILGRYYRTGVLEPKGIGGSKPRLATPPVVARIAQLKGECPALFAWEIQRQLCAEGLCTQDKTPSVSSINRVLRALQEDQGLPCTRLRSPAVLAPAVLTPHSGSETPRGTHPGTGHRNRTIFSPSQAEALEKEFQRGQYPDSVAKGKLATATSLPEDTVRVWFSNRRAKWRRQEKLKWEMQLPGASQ
# PAX4 [8] = target: T6, PAX4 (Homo sapiens, UniProt O43316 9-242)
# T6 sequence: T5 sequence with K192R
# HOXB6 [9] = target: HOXB6 (Homo sapiens, UniProt P17509 132-218, K202E)
# HOXA2 [10] = target: HOXA2 (Homo sapiens, UniProt O43364 129-215, R185T)
# ALX3 [11] = target: ALX3 (Homo sapiens, UniProt O95076 139-225, N203Q)
# PAX4 [12] = target: T7, PAX4 (Homo sapiens, UniProt O43316 9-242, R200Q)
# T7 sequence: T5 sequence with K192Q
# HOXA2 [13] = target: HOXA2 (Homo sapiens, UniProt O43364 129-215, R185K)
# PAX4 [14] = target: T8, PAX4 (Homo sapiens, UniProt O43316 9-242, F177V)
# T8 sequence: T5 sequence with F169V, K192R
# ALX3 [15] = target: ALX3 (Homo sapiens, UniProt O95076 139-225)
# PAX4 [16] = target: T9, PAX4 (Homo sapiens, UniProt O43316 9-242, F177Y)
# T9 sequence: T5 sequence with F169Y, K192R
# PROP1 [17] = target: PROP1 (Homo sapiens, UniProt O75360 56-141)
# PROP1 [18] = target: PROP1 (Homo sapiens, UniProt O75360 56-141, R99H)
# ALX3 [19] = target: ALX3 (Homo sapiens, UniProt O95076 139-225, L168Q)
# ALX3 [20] = target: ALX3 (Homo sapiens, UniProt O95076 139-225, L168V)
# PROP1 [21] = target: PROP1 (Homo sapiens, UniProt O75360 56-141, F88S)
# PAX4 [22] = target: T10, PAX4 (Homo sapiens, UniProt O43316 9-242, R227W)
# T10 sequence: T5 sequence with K192R, R219W
# HOXA2 [23] = target: HOXA2 (Homo sapiens, UniProt O43364 129-215, Y150S)
# ALX3 [24] = target: ALX3 (Homo sapiens, UniProt O95076 139-225, N203S)
# HOXA2 [25] = target: HOXA2 (Homo sapiens, UniProt O43364 129-215)
# HOXB6 [26] = target: HOXB6 (Homo sapiens, UniProt P17509 132-218)
# ALX4 [27] = target: ALX4 (Homo sapiens, UniProt Q9H161 200-286)
# ALX4 [28] = target: ALX4 (Homo sapiens, UniProt Q9H161 200-286, Q225E)
# HOXD13 [29] = target: HOXD13 (Homo sapiens, UniProt P35453 263-343, T313R)
# HOXD13 [30] = target: HOXD13 (Homo sapiens, UniProt P35453 263-343)
# HOXD13 [31] = target: HOXD13 (Homo sapiens, UniProt P35453 263-343, T313A)
# PRRX1 [32] = target: PRRX1 (Homo sapiens, UniProt P54821 80-166, F113S)
# PRRX1 [33] = target: PRRX1 (Homo sapiens, UniProt P54821 80-166)
# PRRX1 (Homo sapiens, UniProt P54821 80-166), sequence (P54821 80-166): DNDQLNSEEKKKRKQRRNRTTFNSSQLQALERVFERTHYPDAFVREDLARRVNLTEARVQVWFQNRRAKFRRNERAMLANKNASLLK
# HOXC10 (Homo sapiens, UniProt Q9NYD6 254-340, K271E), sequence (Q9NYD6 254-340 K271E): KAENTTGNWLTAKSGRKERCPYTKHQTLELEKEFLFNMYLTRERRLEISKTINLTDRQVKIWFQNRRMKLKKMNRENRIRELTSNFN
# HOXC10 (Homo sapiens, UniProt Q9NYD6 254-340), sequence (Q9NYD6 254-340): as the sequence (Q9NYD6 254-340 K271E) above, with E18K counted along it
# HOXD13 (Homo sapiens, UniProt P35453 263-343, T313A), sequence (P35453 263-343 T313A): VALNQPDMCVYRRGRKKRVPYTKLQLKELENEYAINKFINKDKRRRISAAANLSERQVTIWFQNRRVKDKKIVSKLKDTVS
# ALX3 (Homo sapiens, UniProt O95076 139-225, N203Q), sequence (O95076 139-225 N203Q): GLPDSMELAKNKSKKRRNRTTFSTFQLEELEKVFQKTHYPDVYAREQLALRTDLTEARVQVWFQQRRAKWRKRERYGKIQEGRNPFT
# PRRX1 (Homo sapiens, UniProt P54821 80-166, F113S), sequence (P54821 80-166 F113S): as the sequence (P54821 80-166) above, with F34S counted along it
# ALX4 (Homo sapiens, UniProt Q9H161 200-286, Q225E), sequence (Q9H161 200-286 Q225E): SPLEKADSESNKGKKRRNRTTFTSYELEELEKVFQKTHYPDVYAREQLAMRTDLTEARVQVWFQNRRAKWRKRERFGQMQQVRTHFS
# PROP1 (Homo sapiens, UniProt O75360 56-141, F88S), sequence (O75360 56-141 F88S): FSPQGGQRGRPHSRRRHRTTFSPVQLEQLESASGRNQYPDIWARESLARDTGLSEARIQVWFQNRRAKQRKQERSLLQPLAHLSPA
# HOXA2 (Homo sapiens, UniProt O43364 129-215), sequence (O43364 129-215): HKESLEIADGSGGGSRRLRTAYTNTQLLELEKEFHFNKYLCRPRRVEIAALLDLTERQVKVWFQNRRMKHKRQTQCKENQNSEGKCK
# ALX3 (Homo sapiens, UniProt O95076 139-225, L168Q), sequence (O95076 139-225 L168Q): as the sequence (O95076 139-225 N203Q) above, with L30Q, Q65N counted along it
# HOXB6 (Homo sapiens, UniProt P17509 132-218), sequence (P17509 132-218): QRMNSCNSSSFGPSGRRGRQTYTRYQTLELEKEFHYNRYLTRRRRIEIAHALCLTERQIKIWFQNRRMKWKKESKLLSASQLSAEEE
# HOXA2 (Homo sapiens, UniProt O43364 129-215, R185K), sequence (O43364 129-215 R185K): as the sequence (O43364 129-215) above, with R57K counted along it
# ALX3 (Homo sapiens, UniProt O95076 139-225, N203S), sequence (O95076 139-225 N203S): as the sequence (O95076 139-225 N203Q) above, with Q65S counted along it
# HOXA2 (Homo sapiens, UniProt O43364 129-215, R185T), sequence (O43364 129-215 R185T): as the sequence (O43364 129-215) above, with R57T counted along it
# ALX3 (Homo sapiens, UniProt O95076 139-225), sequence (O95076 139-225): as the sequence (O95076 139-225 N203Q) above, with Q65N counted along it
# PROP1 (Homo sapiens, UniProt O75360 56-141), sequence (O75360 56-141): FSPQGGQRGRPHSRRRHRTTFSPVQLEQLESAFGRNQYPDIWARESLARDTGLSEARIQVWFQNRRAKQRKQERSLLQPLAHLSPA
# PROP1 (Homo sapiens, UniProt O75360 56-141, R99H), sequence (O75360 56-141 R99H): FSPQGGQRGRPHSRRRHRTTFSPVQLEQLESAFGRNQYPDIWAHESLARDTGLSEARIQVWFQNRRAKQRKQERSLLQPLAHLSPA
# ALX4 (Homo sapiens, UniProt Q9H161 200-286), sequence (Q9H161 200-286): as the sequence (Q9H161 200-286 Q225E) above, with E26Q counted along it
# HOXD13 (Homo sapiens, UniProt P35453 263-343), sequence (P35453 263-343): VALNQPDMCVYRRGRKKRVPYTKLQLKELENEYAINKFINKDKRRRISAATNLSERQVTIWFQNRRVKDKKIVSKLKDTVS
# HOXB6 (Homo sapiens, UniProt P17509 132-218, K202E), sequence (P17509 132-218 K202E): as the sequence (P17509 132-218) above, with K71E counted along it
# HOXA2 (Homo sapiens, UniProt O43364 129-215, Y150S), sequence (O43364 129-215 Y150S): as the sequence (O43364 129-215) above, with Y22S counted along it
# ALX3 (Homo sapiens, UniProt O95076 139-225, L168V), sequence (O95076 139-225 L168V): as the sequence (O95076 139-225 N203Q) above, with L30V, Q65N counted along it
# HOXD13 (Homo sapiens, UniProt P35453 263-343, T313R), sequence (P35453 263-343 T313R): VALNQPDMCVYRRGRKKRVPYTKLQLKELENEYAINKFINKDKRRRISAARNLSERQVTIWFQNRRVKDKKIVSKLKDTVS
sequence,measurement,setting,value
AAAGCACT,binding signal,NKX2-4 [1],"11.7 upbm affinity estimate (log intensity, higher = more binding, comparable within an allelic series)"
same,binding signal,NKX2-4 [2],"11.9 upbm affinity estimate (log intensity, higher = more binding, comparable within an allelic series)"
same,binding signal,NKX2-4 [3],"11.6 upbm affinity estimate (log intensity, higher = more binding, comparable within an allelic series)"
same,binding signal,NKX2-4 [4],"11.9 upbm affinity estimate (log intensity, higher = more binding, comparable within an allelic series)"
CGTCGGGC,binding signal,NKX2-4 [1],"9.35 upbm affinity estimate (log intensity, higher = more binding, comparable within an allelic series)"
same,binding signal,NKX2-4 [2],"9.21 upbm affinity estimate (log intensity, higher = more binding, comparable within an allelic series)"
same,binding signal,HOXC10 [5],"10 upbm affinity estimate (log intensity, higher = more binding, comparable within an allelic series)"
same,binding signal,NKX2-4 [3],"9.36 upbm affinity estimate (log intensity, higher = more binding, comparable within an allelic series)"
same,binding signal,HOXC10 [6],"10.1 upbm affinity estimate (log intensity, higher = more binding, comparable within an allelic series)"
same,binding signal,NKX2-4 [4],"9.37 upbm affinity estimate (log intensity, higher = more binding, comparable within an allelic series)"
GCGGCGAC,binding signal,NKX2-4 [1],"9.68 upbm affinity estimate (log intensity, higher = more binding, comparable within an allelic series)"
same,binding signal,NKX2-4 [2],"9.58 upbm affinity estimate (log intensity, higher = more binding, comparable within an allelic series)"
same,binding signal,NKX2-4 [3],"9.61 upbm affinity estimate (log intensity, higher = more binding, comparable within an allelic series)"
same,binding signal,NKX2-4 [4],"9.79 upbm affinity estimate (log intensity, higher = more binding, comparable within an allelic series)"
CCCGGGCC,binding signal,NKX2-4 [1],"9.16 upbm affinity estimate (log intensity, higher = more binding, comparable within an allelic series)"
same,binding signal,NKX2-4 [2],"8.94 upbm affinity estimate (log intensity, higher = more binding, comparable within an allelic series)"
same,binding signal,PAX4 [7],"9.02 upbm affinity estimate (log intensity, higher = more binding, comparable within an allelic series)"
same,binding signal,PAX4 [8],"9.01 upbm affinity estimate (log intensity, higher = more binding, comparable within an allelic series)"
same,binding signal,NKX2-4 [3],"9.18 upbm affinity estimate (log intensity, higher = more binding, comparable within an allelic series)"
same,binding signal,HOXB6 [9],"8.77 upbm affinity estimate (log intensity, higher = more binding, comparable within an allelic series)"
same,binding signal,HOXA2 [10],"7.21 upbm affinity estimate (log intensity, higher = more binding, comparable within an allelic series)"
same,binding signal,ALX3 [11],"7.64 upbm affinity estimate (log intensity, higher = more binding, comparable within an allelic series)"
same,binding signal,PAX4 [12],"9.07 upbm affinity estimate (log intensity, higher = more binding, comparable within an allelic series)"
same,binding signal,HOXA2 [13],"10.1 upbm affinity estimate (log intensity, higher = more binding, comparable within an allelic series)"
same,binding signal,PAX4 [14],"8.94 upbm affinity estimate (log intensity, higher = more binding, comparable within an allelic series)"
same,binding signal,ALX3 [15],"7.66 upbm affinity estimate (log intensity, higher = more binding, comparable within an allelic series)"
same,binding signal,NKX2-4 [4],"9.15 upbm affinity estimate (log intensity, higher = more binding, comparable within an allelic series)"
same,binding signal,PAX4 [16],"8.97 upbm affinity estimate (log intensity, higher = more binding, comparable within an allelic series)"
same,binding signal,PROP1 [17],"6.58 upbm affinity estimate (log intensity, higher = more binding, comparable within an allelic series)"
same,binding signal,PROP1 [18],"6.56 upbm affinity estimate (log intensity, higher = more binding, comparable within an allelic series)"
same,binding signal,ALX3 [19],"7.63 upbm affinity estimate (log intensity, higher = more binding, comparable within an allelic series)"
same,binding signal,ALX3 [20],"7.64 upbm affinity estimate (log intensity, higher = more binding, comparable within an allelic series)"
same,binding signal,PROP1 [21],"6.14 upbm affinity estimate (log intensity, higher = more binding, comparable within an allelic series)"
same,binding signal,PAX4 [22],"9.08 upbm affinity estimate (log intensity, higher = more binding, comparable within an allelic series)"
same,binding signal,HOXA2 [23],"10.2 upbm affinity estimate (log intensity, higher = more binding, comparable within an allelic series)"
same,binding signal,ALX3 [24],"7.61 upbm affinity estimate (log intensity, higher = more binding, comparable within an allelic series)"
same,binding signal,HOXA2 [25],"7.08 upbm affinity estimate (log intensity, higher = more binding, comparable within an allelic series)"
same,binding signal,HOXB6 [26],"8.77 upbm affinity estimate (log intensity, higher = more binding, comparable within an allelic series)"
AGATGCCG,binding signal,NKX2-4 [1],"9.76 upbm affinity estimate (log intensity, higher = more binding, comparable within an allelic series)"
same,binding signal,NKX2-4 [2],"9.8 upbm affinity estimate (log intensity, higher = more binding, comparable within an allelic series)"
same,binding signal,ALX4 [27],"8.1 upbm affinity estimate (log intensity, higher = more binding, comparable within an allelic series)"
same,binding signal,NKX2-4 [3],"9.82 upbm affinity estimate (log intensity, higher = more binding, comparable within an allelic series)"
same,binding signal,ALX4 [28],"8.32 upbm affinity estimate (log intensity, higher = more binding, comparable within an allelic series)"
same,binding signal,NKX2-4 [4],"9.91 upbm affinity estimate (log intensity, higher = more binding, comparable within an allelic series)"
CTATTAAC,binding signal,NKX2-4 [1],"11.7 upbm affinity estimate (log intensity, higher = more binding, comparable within an allelic series)"
same,binding signal,NKX2-4 [2],"11.8 upbm affinity estimate (log intensity, higher = more binding, comparable within an allelic series)"
same,binding signal,NKX2-4 [3],"11.6 upbm affinity estimate (log intensity, higher = more binding, comparable within an allelic series)"
same,binding signal,HOXD13 [29],"10.8 upbm affinity estimate (log intensity, higher = more binding, comparable within an allelic series)"
same,binding signal,HOXD13 [30],"12 upbm affinity estimate (log intensity, higher = more binding, comparable within an allelic series)"
same,binding signal,NKX2-4 [4],"11.8 upbm affinity estimate (log intensity, higher = more binding, comparable within an allelic series)"
same,binding signal,HOXD13 [31],"11.8 upbm affinity estimate (log intensity, higher = more binding, comparable within an allelic series)"
CCCGCCTC,binding signal,NKX2-4 [1],"9.39 upbm affinity estimate (log intensity, higher = more binding, comparable within an allelic series)"
same,binding signal,NKX2-4 [2],"9.25 upbm affinity estimate (log intensity, higher = more binding, comparable within an allelic series)"
same,binding signal,PRRX1 [32],"9.33 upbm affinity estimate (log intensity, higher = more binding, comparable within an allelic series)"
same,binding signal,NKX2-4 [3],"9.39 upbm affinity estimate (log intensity, higher = more binding, comparable within an allelic series)"
same,binding signal,NKX2-4 [4],"9.31 upbm affinity estimate (log intensity, higher = more binding, comparable within an allelic series)"
same,binding signal,PRRX1 [33],"8.99 upbm affinity estimate (log intensity, higher = more binding, comparable within an allelic series)"
AGCCTCAG,binding signal,NKX2-4 [1],"9.76 upbm affinity estimate (log intensity, higher = more binding, comparable within an allelic series)"
same,binding signal,NKX2-4 [2],"9.76 upbm affinity estimate (log intensity, higher = more binding, comparable within an allelic series)"
same,binding signal,HOXC10 [5],"10.1 upbm affinity estimate (log intensity, higher = more binding, comparable within an allelic series)"
same,binding signal,NKX2-4 [3],"9.79 upbm affinity estimate (log intensity, higher = more binding, comparable within an allelic series)"
same,binding signal,HOXC10 [6],"10.1 upbm affinity estimate (log intensity, higher = more binding, comparable within an allelic series)"
same,binding signal,NKX2-4 [4],"9.76 upbm affinity estimate (log intensity, higher = more binding, comparable within an allelic series)"
